# From PubChem BioAssay (EPA / NIEHS)
# Records with an inconclusive call do not appear. The source made the active and inactive calls. How the source made its calls, unless noted: active means hit-call score of the fitted dose curve at least 0.9, where 1 is the maximum; inactive means score below 0.9.
# How the values were obtained:
# [1] = read-out: E-selectin (Homo sapiens) (UniProt P16581); test: BSK_3C_Eselectin: BioMAP Diversity Plus: 3C Assay for Eselectin Biomarker Activity (AID 2283015); settings: primary human endothelial cells (HUVEC); actives raise or lower the signal;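 on outcome: cell surface E-selectin protein quantified by ELISA 24 h after dosing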
# Method in brief: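 HUVEC, 3C stimulation; compound exposure 24 h; E-selectin by ELISA; gain- or loss-of-signal fitted bidirectionally vs DMSO baseline.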
# [2] = read-out: Monocyte Chemoattractant Protein-1 (MCP1), CCL2 (gene 6347); test: BSK_3C_MCP1: BioMAP Diversity Plus: 3C Assay for Monocyte Chemoattractant Protein-1 (MCP1) Biomarker Activity (AID 2283017); settings: primary human endothelial cells (HUVEC); actives raise or lower the signal
# Method in brief: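 HUVEC, 3C system; 24 h chemical exposure; MCP-1 by ELISA; bidirectional curve fit vs DMSO baseline.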
# [3] = read-out: Monocyte Chemoattractant Protein-1 (MCP1), CCL2 (gene 6347); test: BSK_4H_MCP1: BioMAP Diversity Plus: 4H Assay for Monocyte Chemoattractant Protein-1 (MCP1) Biomarker Activity (AID 2283018); settings: primary human endothelial cells (HUVEC); actives raise or lower the signal
# Method in brief: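 Primary human umbilical vein endothelium is exposed to chemical for 24 h before MCP-1 is assayed by ELISA. Concentration-response fitted bidirectionally relative to DMSO.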
# [4] = read-out: Human Leukocyte Antigen - DR isotype (HLADR), HLA-DRA (gene 3122); test: BSK_3C_HLADR: BioMAP Diversity Plus: 3C Assay for Human Leukocyte Antigen - DR isotype (HLADR) Biomarker Activity (AID 2283019); settings: primary human endothelial cells (HUVEC); actives raise or lower the signal;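 on outcome: ELISA of cell-surface HLA-DR on HUVEC 24 h after dosing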
# Method in brief: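 HUVEC, 3C stimulation, 24 h post-dose; HLA-DR by ELISA; bidirectional curve fit vs DMSO baseline; gain or loss of signal scored.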
# [5] = read-out: Interleukin-8 (IL8), CXCL8 (gene 3576); test: BSK_3C_IL8: BioMAP Diversity Plus: 3C Assay for Interleukin-8 (IL8) Biomarker Activity (AID 2283020); settings: primary human endothelial cells (HUVEC); actives raise or lower the signal
# Method in brief: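 Using DMSO-treated wells as the baseline, bidirectional curve fitting was applied to ELISA-measured IL-8 from human umbilical vein endothelial cultures sampled 24 h after compound addition.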
# [6] = read-out: Monokine induced gamma interferon (MIG), CXCL9 (gene 4283); test: BSK_3C_MIG: BioMAP Diversity Plus: 3C Assay for Monokine induced gamma interferon (MIG) Biomarker Activity (AID 2283021); settings: primary human endothelial cells (HUVEC); actives raise or lower the signal;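 on AC50: MIG protein level measured by immunoassay in the treated endothelial cultures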
# Method in brief: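 ELISA-measured MIG in dosed HUVEC 3C cultures at 24 h, analysed by bidirectional fitting with DMSO defining baseline activity.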
# [7] = BSK_3C_SRB: Viability Assessment in the BioMAP Diversity Plus: 3C Assay (AID 2283023); settings: primary human endothelial cells (HUVEC);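 further: fitted both ways against DMSO so a hit may be signal rise or drop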
# Method in brief: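 HUVEC, 24 h post-dose; 10% TCA fix, 0.1% SRB stain, A560 nm. Bidirectional curve fit vs DMSO negative control.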
# [8] = read-out: Matrix Metallopeptidase 1 (MMP1), MMP1 (gene 4312); test: BSK_BE3C_MMP1: BioMAP Diversity Plus: BE3C Assay for Matrix Metallopeptidase 1 (MMP1) Biomarker Activity (AID 2283024); settings: primary human bronchial epithelial cells; actives raise or lower the signal
# Method in brief: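 In this multiplexed primary-cell system, human bronchial epithelium received chemicals for 24 h before an ELISA for MMP1. Values reflect bidirectional fits normalised to the DMSO baseline.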
# [9] = BSK_3C_Vis: BioMAP Diversity Plus: 3C Assay for Morphology Visualization (AID 2283025); settings: primary human endothelial cells (HUVEC);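 further: fitted both ways so gain or loss versus DMSO counts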;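 on AC50: light microscopy image of cell morphology used as background control; cells imaged 24 h after dosing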
# Method in brief: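 Light-microscopy morphology readout, 24 h exposure, human primary umbilical vein endothelium; analysed relative to DMSO with bidirectional fitting.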
# [10] = read-out: Pselectin, SELP (gene 6403); test: BSK_4H_Pselectin: BioMAP Diversity Plus: 4H Assay for Pselectin Biomarker Activity (AID 2283026); settings: primary human endothelial cells (HUVEC); actives raise or lower the signal
# Method in brief: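 Bidirectional fits against DMSO gave the endpoint. Cells: primary human umbilical vein endothelium, chemical-treated for 24 h before ELISA detection of P-selectin.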
# [11] = BSK_BE3C_SRB: Viability Assessment in the BioMAP Diversity Plus: BE3C Assay (AID 2283028); settings: primary human bronchial epithelial cells;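 on AC50: fitted both ways so AC50 may mark signal gain or loss versus DMSO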
# Method in brief: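 Primary human bronchial epithelium; chemical dosing, 24 h; 10% TCA fix, 0.1% SRB stain, A560; bidirectional fit vs DMSO baseline.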
# [12] = read-out: Thrombomodulin, THBD (gene 7056); test: BSK_3C_Thrombomodulin: BioMAP Diversity Plus: 3C Assay for Thrombomodulin Biomarker Activity (AID 2283029); settings: primary human endothelial cells (HUVEC); actives raise or lower the signal
# Method in brief: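 In a multiplexed primary-cell system, human umbilical vein endothelium received chemical and was assayed 24 h later for thrombomodulin by ELISA. Parallel cultures were SRB-stained (0.1% SRB after 10% TCA fixation, read at 560 nm) to flag cytotoxicity.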
# [13] = read-out: Urokinase-type plasminogen activator receptor (uPAR), PLAUR (gene 5329); test: BSK_4H_uPAR: BioMAP Diversity Plus: 4H Assay for Urokinase-type plasminogen activator receptor (uPAR) Biomarker Activity (AID 2283030); settings: primary human endothelial cells (HUVEC); actives raise or lower the signal
# Method in brief: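 HUVEC, 24 h post-dose; uPAR by ELISA; bidirectional fit vs DMSO baseline.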
# [14] = read-out: Vascular endothelial growth factor receptor 2 (Homo sapiens) (UniProt P35968); test: BSK_4H_VEGFRII: BioMAP Diversity Plus: 4H Assay for Vascular endothelial growth factor receptor 2 (VEGFR2) Biomarker Activity (AID 2283031); settings: primary human endothelial cells (HUVEC); actives raise or lower the signal;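 on AC50: cell-surface VEGFR2 protein level quantified by ELISA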
# Method in brief: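 HUVEC (human primary), 4H system; 24 h post-dose; VEGFRII by ELISA; bidirectional curve fit vs DMSO baseline; gain or loss of signal scored.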
# [15] = read-out: Vascular cell adhesion molecule 1 (VCAM1), VCAM1 (gene 7412); test: BSK_4H_VCAM1: BioMAP Diversity Plus: 4H Assay for Vascular cell adhesion molecule 1 (VCAM1) Biomarker Activity (AID 2283033); settings: primary human endothelial cells (HUVEC); actives raise or lower the signal;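 on outcome: cell-surface VCAM-1 protein measured by ELISA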
# Method in brief: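 In this human endothelial (HUVEC) system, biomarker ELISA was run 24 h after compound addition, and total protein in parallel wells was assessed by SRB at 560 nm; DMSO served as negative control.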
# [16] = read-out: Interferon-gamma inducible Protein 10 (IP10), CXCL10 (gene 3627); test: BSK_BE3C_IP10: BioMAP Diversity Plus: BE3C Assay for Interferon-gamma inducible Protein 10 (IP10) Biomarker Activity (AID 2283034); settings: primary human bronchial epithelial cells; actives raise or lower the signal
# Method in brief: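 BE3C cells (human bronchial epithelial, primary); 24 h exposure; ELISA for IP-10; DMSO-referenced bidirectional fit.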
# [17] = molecular target: human Vitamin D Receptor (VDR), VDR (gene 7421) (UniProt P11473); test: ATG_VDR_TRANS: Attagene TRANS-FACTORIAL HepG2 Assay for human Vitamin D Receptor (VDR) (AID 2283022; active means hit-call score of the fitted dose curve at least 0.9, where 1 is the maximum)
# Sequence of human Vitamin D Receptor (VDR), VDR (gene 7421) (P11473 whole entry, looked up, the tested form may be a part): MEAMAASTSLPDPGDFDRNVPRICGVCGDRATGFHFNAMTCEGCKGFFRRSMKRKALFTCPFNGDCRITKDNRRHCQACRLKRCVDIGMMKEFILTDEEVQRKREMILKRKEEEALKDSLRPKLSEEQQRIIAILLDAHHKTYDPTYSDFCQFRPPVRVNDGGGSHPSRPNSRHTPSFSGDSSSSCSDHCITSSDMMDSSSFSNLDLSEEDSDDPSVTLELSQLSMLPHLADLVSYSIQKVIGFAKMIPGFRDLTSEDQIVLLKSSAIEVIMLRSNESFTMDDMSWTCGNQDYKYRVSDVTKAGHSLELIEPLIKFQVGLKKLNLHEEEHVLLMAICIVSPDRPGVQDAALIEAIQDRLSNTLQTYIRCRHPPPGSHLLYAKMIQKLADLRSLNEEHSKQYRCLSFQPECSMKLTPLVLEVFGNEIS
# Method in brief: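 RT-PCR/capillary electrophoresis read-out of reporter mRNA induction in transiently transfected HepG2; 24 h dosing; chimeric NR-Gal4 (TRANS format); gain-of-signal fit against DMSO baseline.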
# [18] = BSK_4H_SRB: Viability Assessment in the BioMAP Diversity Plus: 4H Assay (AID 2283027); settings: primary human endothelial cells (HUVEC);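 further: cells exposed to compound for 24 h before staining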
# Method in brief: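 Cytotoxicity read-out in primary human endothelial cells: after 24 h compound exposure, cells were TCA-fixed (10%), stained with 0.1% SRB and absorbance taken at 560 nm. Values fitted in both directions relative to DMSO.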
# [19] = read-out: Human Leukocyte Antigen - DR isotype (HLADR), HLA-DRA (gene 3122); test: BSK_BE3C_HLADR: BioMAP Diversity Plus: BE3C Assay for Human Leukocyte Antigen - DR isotype (HLADR) Biomarker Activity (AID 2283032); settings: primary human bronchial epithelial cells; actives raise or lower the signal
# Method in brief: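 BioMAP BE3C format: human bronchial epithelium, 24 h compound treatment, ELISA detection of HLA-DR, with bidirectional analysis relative to DMSO.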
# Sequence of E-selectin (Homo sapiens) (P16581 whole entry, looked up): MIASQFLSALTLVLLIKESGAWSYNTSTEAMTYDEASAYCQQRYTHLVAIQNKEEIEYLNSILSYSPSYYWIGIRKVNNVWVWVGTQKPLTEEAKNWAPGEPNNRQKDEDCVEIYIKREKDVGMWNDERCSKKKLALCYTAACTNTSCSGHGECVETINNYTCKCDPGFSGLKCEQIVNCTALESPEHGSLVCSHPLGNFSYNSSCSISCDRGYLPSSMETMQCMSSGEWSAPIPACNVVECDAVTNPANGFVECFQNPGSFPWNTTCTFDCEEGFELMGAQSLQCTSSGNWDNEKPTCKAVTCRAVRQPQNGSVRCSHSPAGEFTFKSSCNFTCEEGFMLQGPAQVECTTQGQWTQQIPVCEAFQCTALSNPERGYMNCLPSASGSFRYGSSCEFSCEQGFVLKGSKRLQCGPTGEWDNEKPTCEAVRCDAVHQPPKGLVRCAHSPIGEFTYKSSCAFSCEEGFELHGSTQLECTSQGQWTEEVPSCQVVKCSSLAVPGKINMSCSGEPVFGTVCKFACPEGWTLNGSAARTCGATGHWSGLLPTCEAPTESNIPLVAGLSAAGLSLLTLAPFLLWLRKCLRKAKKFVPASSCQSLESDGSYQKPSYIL
smiles,measurement,setting,value
CC(C)=CCCC(C)CCO (configuration not stated),outcome,[1],inactive
same,outcome,[2],inactive
same,outcome,[3],inactive
same,outcome,[4],inactive
same,outcome,[5],inactive
same,outcome,[6],inactive
same,outcome,[7],inactive
same,outcome,[8],inactive
same,outcome,[9],inactive
same,outcome,[10],inactive
same,outcome,[11],inactive
same,outcome,[12],inactive
same,outcome,[13],inactive
same,outcome,[14],inactive
same,outcome,[15],inactive
same,outcome,[16],inactive
Cc1ccc(C)c(O)c1,outcome,[1],inactive
same,outcome,[2],inactive
same,outcome,[4],inactive
same,outcome,[5],inactive
same,outcome,[6],inactive
same,outcome,[17],inactive
same,outcome,[7],inactive
same,outcome,[8],inactive
same,outcome,[9],inactive
same,outcome,[10],inactive
same,outcome,[18],inactive
same,outcome,[11],inactive
same,outcome,[12],inactive
same,outcome,[13],inactive
same,outcome,[14],inactive
same,outcome,[19],inactive
same,outcome,[15],inactive
same,outcome,[16],inactive
O=C(CCCCCCCCc1cccnc1)N1CCC(C=C(c2ccccc2)c2ccccc2)CC1,AC50,[1],19.4 µM (active)
same,AC50,[2],8.66 µM (active)
same,AC50,[3],5.75 µM (active)
same,AC50,[4],6.54 µM (active)
same,AC50,[5],8.66 µM (active)
same,AC50,[6],14.2 µM (active)
same,AC50,[17],100 µM (active)
same,AC50,[7],8.88 µM (active)
same,AC50,[10],6.41 µM (active)
same,AC50,[11],34.2 µM (active)
same,outcome,[12],inactive
same,AC50,[13],11.2 µM (active)
same,AC50,[14],8 µM (active)
same,AC50,[19],17.6 µM (active)
same,AC50,[15],12.7 µM (active)
same,AC50,[16],24.5 µM (active)
CCOC(=O)c1ccc(C2CCC(NC[C@H](O)COc3ccc(O)c(NS(C)(=O)=O)c3)CC2)cc1 (some centres not stated),outcome,[1],inactive
same,AC50,[2],27.9 µM (active)
same,outcome,[3],inactive
same,AC50,[4],31.1 µM (active)
same,AC50,[5],27.7 µM (active)
same,outcome,[6],inactive
same,AC50,[7],25.1 µM (active)
same,outcome,[8],inactive
same,AC50,[9],37.1 µM (active)
same,AC50,[10],27 µM (active)
same,outcome,[11],inactive
same,outcome,[12],inactive
same,outcome,[13],inactive
same,outcome,[14],inactive
same,outcome,[19],inactive
same,outcome,[15],inactive
same,outcome,[16],inactive
